The text below walks through data of PubChem BioAssay.

SMILES strings stand for the structures. Calls of active or inactive are those of the source.

Assay [1] deals with Albumin (Bos taurus) (UniProt P02769). The assay is described as follows: bovine serum albumin binders on microarray, profiling panel, artefact control for SMM control protein annotation, biochemical, small-molecule microarray, Alexa647 label, 635/667 nm fluorescence (AID 1118).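 Further: score merges 667 nm emission intensity and signal-to-noise per printed compound spot.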 The note with it: BSA-A647 binding, fluorescence 635 nm, higher = more signal.
The nature of assay [2]: small-molecule microarray binders of probe aXIP, primary screen, biochemical, NeuroSMM set, 635/667 nm fluorescence (AID 1119).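 Further: probe is the protein aXip251-270 applied at 1 µg/mL to compound-printed slides; binding of probe to printed compounds measured as 667 nm fluorescence plus signal to noise.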 The note with it: higher = more signal, called active from +8 up or from −8 down.
Assay [3] can be described thus: small-molecule binders of probe aNOTCH3, primary screen, biochemical, small-molecule microarray, 635/667 nm fluorescence (AID 1120).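 Further: probe is a biotin-tagged antibody raised against NOTCH3 rather than NOTCH3 protein; score merges spot fluorescence near 667 nm with spot signal to noise.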 The note with it: higher = more signal.
A short description of assay [4]: small-molecule binders of probe aNOTCH2, primary screen, biochemical, small-molecule microarray, 635/667 nm fluorescence (AID 1121).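 Further: score merges feature fluorescence read at 667 nm with its signal to noise.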 The following applies: higher = more signal.
Assay [5] addresses Carbonic anhydrase 2 (Homo sapiens) (UniProt P00918). Kind of assay: CAII small-molecule binders, profiling panel, biochemical, small-molecule microarray, Alexa647-labelled CAII (AID 1122). The note with it: CAII-A647 binding fluorescence, higher = more signal.
Assay [6] is described as follows: COS7 lysate on small-molecule microarray, probe aHis, 635 nm (AID 1123).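 Further: z-score combines 667nm fluorescence intensity with signal-to-noise per printed compound spot.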 The note with it: COS7 cell lysate, fluorescence, higher = more signal.
The nature of assay [7]: compound binding in COS7 lysate, probe aLAP1, primary screen, cell lysate, small-molecule microarray (AID 1124).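 Further: lysate comes from COS7 cells expressing LAP1 and is applied at 0.3 µg/mL; score merges spot fluorescence near 667 nm with signal-to-noise over triplicate slides.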 The note with it: probe aLAP1, fluorescence, higher = more signal.
The subject of assay [8] is Sam68 (KHDRBS1). Kind of assay: Sam68 small-molecule binders, primary screen, biochemical, small-molecule microarray, 635 nm fluorescence (AID 1125).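 Further: score merges 667 nm channel intensity with signal to noise over triplicate slides.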 The following applies: small-molecule microarray binding, higher = more signal.
Assay [9] deals with Chordin-like protein 2 (CHRDL2). The assay is described as follows: CHRDL2 small-molecule binders, primary screen, biochemical, small-molecule microarray, 635 nm fluorescence (AID 1126).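 Further: printed compound slides probed with Chrdl2 protein at 4 µg/mL for 1 h at 4 C; score merges 667 nm emission intensity with signal to noise over three replicate slides.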 The following applies: small-molecule microarray binding, fluorescence 635 nm; higher = more signal.
The target in assay [10] is Concanavalin-A (Canavalia ensiformis) (UniProt P02866). Kind of assay: ConA small-molecule binders, primary screen, artefact control for SMM control protein annotation, biochemical, small-molecule microarray, Alexa647 label, 635 nm (AID 1127).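 Further: z combines 667 nm emission intensity with signal-to-noise across three replicate slides.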 The following applies: ConA-A647 binding fluorescence, higher = more signal.
A short description of assay [11]: anti-His antibody binders, primary screen, artefact control for SMM control protein annotation, biochemical, small-molecule microarray, 635 nm fluorescence (AID 1128).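 Further: score merges feature fluorescence with signal-to-noise for each printed compound spot.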 The note with it: anti-His Alexa647 antibody binding, higher = more signal.
The test system of assay [12] is Human papillomavirus type 1a E7 protein (residues 1-88). The assay is described as follows: HPV1a E7 small-molecule binders, primary screen, biochemical, small-molecule microarray, residues 1-88, 635 nm (AID 1129). The note with it: small-molecule microarray binding, fluorescence 635 nm; higher = more signal.
For assay [13], the target named is Focal adhesion kinase 1 (Homo sapiens) (UniProt Q05397). The assay is described as follows: small-molecule microarray binders of FAK, primary screen, biochemical, 635/667 nm fluorescence, BSA, DTT (AID 1130).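 Further: composite of spot emission at 667 nm and signal to noise over triplicate slides.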 The following applies: PTK2 binding, 635 nm fluorescence, higher = more signal.
For assay [14], the system named is Fibrinogen (Alexa647-labelled). The assay is described as follows: fibrinogen binders on compound microarrays, profiling panel, artefact control for SMM control-protein annotation, biochemical, small-molecule microarray, 635/667 nm fluorescence (AID 1131).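 Further: z-score merges 667 nm fluorescence with per-spot signal-to-noise over triplicate slides.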 The following applies: fibrinogen-A647 binding fluorescence, higher = more signal.
The target of assay [15] is Follistatin (Homo sapiens) (UniProt P19883). Kind of assay: follistatin binders on small-molecule microarrays, primary screen, biochemical, small-molecule microarray, 635/667 nm fluorescence (AID 1132). The note with it: FST binding, 635 nm fluorescence, higher = more signal.
Assay [16] addresses Fibroblast growth factor 2 (Homo sapiens) (UniProt P09038). The assay is described as follows: FGF2 binders on small-molecule microarrays, primary screen, biochemical, small-molecule microarray, 635/667 nm fluorescence (AID 1133). The following applies: small-molecule microarray binding, FGF2, fluorescence 635/667; higher = more signal.
Assay [17] is described as follows: mitochondrial membrane potential change in A549 cells, profiling panel, cell-based, JC-1 fluorescence, basal, 24 h, 100 nL (AID 1138).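 Further: A549 lung adenocarcinoma cells under basal conditions with no added stimulus; test concentration not given here.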 The note with it: higher = more signal.
The test system of assay [18] is Lefty1. The assay is described as follows: Lefty1 binders on small-molecule microarrays, primary screen, biochemical, small-molecule microarray, 635/667 nm fluorescence (AID 1139). The note with it: small-molecule microarray binding, fluorescence 635/667; higher = more signal.
Assay [19] relates to wheat germ agglutinin (Triticum aestivum), Alexa647-labelled. Kind of assay: wheat germ agglutinin binders on compound microarrays, profiling panel, artefact control for SMM control-protein annotation, biochemical, small-molecule microarray, 635/667 nm fluorescence (AID 1140).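 Further: score merges 667 nm feature emission with signal to noise over triplicate slides.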 The following applies: WGA-A647 binding, 635 nm fluorescence, higher = more signal.
In assay [20] the target is Luciferin 4-monooxygenase (Photinus pyralis) (UniProt P08659). The assay is described as follows: firefly luciferase enzyme inhibitors, primary screen, biochemical, luminescence, purified enzyme, 2006 set (AID 1141).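 Further: cell-free assay with purified firefly luciferase at 100 ng per well in PBS; test concentration not given here.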 The following applies: SteadyGlo luminescence, 30 min, higher = more signal, called active from +8 up or from −8 down.
Chain of Luciferin 4-monooxygenase (Photinus pyralis) (P08659 whole entry, looked up): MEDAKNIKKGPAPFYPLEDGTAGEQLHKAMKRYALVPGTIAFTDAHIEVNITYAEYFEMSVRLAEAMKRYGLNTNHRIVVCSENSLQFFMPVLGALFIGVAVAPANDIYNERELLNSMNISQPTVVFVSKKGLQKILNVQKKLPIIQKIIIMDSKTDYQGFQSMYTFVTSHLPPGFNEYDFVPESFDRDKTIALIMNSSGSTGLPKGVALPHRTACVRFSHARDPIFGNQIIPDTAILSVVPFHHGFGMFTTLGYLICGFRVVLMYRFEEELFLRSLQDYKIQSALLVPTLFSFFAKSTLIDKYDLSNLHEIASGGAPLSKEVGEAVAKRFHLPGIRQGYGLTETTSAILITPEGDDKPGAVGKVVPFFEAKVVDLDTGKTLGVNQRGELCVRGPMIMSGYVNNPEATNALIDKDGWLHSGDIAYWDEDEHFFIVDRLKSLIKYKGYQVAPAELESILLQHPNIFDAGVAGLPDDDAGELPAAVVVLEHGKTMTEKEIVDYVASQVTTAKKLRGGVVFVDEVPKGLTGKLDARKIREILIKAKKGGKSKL

Chain of Follistatin (Homo sapiens) (P19883 whole entry, looked up): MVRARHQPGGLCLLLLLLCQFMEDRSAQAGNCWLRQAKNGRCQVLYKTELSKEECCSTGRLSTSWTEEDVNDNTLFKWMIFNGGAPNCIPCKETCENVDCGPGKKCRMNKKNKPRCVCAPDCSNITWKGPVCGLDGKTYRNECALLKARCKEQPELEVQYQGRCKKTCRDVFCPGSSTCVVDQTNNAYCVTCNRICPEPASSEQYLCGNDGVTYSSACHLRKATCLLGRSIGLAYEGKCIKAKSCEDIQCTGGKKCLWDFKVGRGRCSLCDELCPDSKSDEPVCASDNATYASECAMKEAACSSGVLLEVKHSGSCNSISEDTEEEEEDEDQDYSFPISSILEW
Chain of Concanavalin-A (Canavalia ensiformis) (P02866 whole entry, looked up): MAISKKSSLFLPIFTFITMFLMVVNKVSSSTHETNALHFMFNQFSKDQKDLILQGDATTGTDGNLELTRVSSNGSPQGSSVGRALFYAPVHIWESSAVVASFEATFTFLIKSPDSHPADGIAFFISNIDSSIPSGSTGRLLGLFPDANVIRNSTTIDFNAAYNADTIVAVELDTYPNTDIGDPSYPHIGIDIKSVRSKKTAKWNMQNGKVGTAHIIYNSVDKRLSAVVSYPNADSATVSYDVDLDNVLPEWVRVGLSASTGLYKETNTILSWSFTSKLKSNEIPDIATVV
Chain of Fibroblast growth factor 2 (Homo sapiens) (P09038 whole entry, looked up): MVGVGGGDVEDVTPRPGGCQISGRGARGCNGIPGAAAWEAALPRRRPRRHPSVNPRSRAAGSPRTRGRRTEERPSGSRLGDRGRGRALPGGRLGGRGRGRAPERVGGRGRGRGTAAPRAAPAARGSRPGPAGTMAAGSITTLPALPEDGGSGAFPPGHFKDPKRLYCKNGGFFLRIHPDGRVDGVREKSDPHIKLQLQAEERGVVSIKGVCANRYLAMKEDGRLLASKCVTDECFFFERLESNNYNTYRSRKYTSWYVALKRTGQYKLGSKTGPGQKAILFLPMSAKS
Chain of Albumin (Bos taurus) (P02769 whole entry, looked up): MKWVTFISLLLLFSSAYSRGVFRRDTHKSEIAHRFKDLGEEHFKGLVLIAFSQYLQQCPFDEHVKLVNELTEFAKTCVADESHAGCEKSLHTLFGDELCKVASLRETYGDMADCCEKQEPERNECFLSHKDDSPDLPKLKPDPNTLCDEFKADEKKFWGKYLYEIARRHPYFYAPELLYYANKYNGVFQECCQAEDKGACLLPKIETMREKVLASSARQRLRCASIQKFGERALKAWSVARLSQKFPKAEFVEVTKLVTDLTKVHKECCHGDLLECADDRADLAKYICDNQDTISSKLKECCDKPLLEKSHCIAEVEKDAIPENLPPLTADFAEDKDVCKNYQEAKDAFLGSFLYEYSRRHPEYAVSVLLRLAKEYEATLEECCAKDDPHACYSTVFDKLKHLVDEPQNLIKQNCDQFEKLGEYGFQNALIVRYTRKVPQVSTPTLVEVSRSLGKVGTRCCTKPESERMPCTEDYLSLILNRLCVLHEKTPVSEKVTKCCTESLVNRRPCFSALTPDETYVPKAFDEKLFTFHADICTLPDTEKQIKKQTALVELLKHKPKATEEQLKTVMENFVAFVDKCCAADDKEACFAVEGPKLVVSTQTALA
Chain of Focal adhesion kinase 1 (Homo sapiens) (Q05397 whole entry, looked up): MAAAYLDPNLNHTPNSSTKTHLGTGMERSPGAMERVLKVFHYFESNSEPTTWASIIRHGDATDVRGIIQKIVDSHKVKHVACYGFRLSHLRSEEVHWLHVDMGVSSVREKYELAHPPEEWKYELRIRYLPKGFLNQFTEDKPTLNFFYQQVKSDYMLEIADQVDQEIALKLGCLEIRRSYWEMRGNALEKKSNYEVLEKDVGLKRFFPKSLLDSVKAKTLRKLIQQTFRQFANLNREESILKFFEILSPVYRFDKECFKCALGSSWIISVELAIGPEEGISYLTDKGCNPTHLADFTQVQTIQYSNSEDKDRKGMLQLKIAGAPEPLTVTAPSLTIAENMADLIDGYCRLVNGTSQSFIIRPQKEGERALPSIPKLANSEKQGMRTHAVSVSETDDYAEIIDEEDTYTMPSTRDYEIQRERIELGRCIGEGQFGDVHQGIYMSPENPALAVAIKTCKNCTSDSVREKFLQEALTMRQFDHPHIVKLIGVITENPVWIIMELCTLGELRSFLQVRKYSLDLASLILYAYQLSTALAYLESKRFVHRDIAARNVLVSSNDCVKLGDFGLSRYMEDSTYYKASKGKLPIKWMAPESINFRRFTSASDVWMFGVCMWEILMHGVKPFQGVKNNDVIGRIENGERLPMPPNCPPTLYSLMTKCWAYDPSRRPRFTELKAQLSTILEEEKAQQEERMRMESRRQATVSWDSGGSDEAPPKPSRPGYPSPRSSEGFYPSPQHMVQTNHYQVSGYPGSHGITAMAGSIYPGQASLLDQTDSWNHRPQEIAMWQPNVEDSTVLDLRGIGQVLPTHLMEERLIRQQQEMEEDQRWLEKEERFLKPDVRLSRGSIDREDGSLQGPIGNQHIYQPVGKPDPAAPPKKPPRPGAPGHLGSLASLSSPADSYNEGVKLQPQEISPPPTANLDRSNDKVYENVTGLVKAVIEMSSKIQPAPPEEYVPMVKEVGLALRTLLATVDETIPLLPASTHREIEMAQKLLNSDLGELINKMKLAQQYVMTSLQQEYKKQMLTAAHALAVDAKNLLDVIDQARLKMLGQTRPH

For the molecule `C=CC[C@@]1(C(=O)NCCCOC)N=C(c2ccc(OCCCO)cc2)O[C@@H]1c1ccccc1N=[N+]=[N-]`, the composite z-score in [1] was 0.896; in assay [3], 0.356; in assay [4] it was -0.125; in assay [5], 0.224; in assay [6], 1.73; in assay [7], 0.209. The composite z-score in [8] is 1.01; in assay [9] it was -0.325; in assay [10], 0.562; in assay [11], 2.2; in assay [12], 1.21; in assay [13], 0.474. Also, the composite z-score in assay [14] was 1.03; in assay [15], 1.28; in assay [16], 0.0912; in [18], -0.115; in [19], 0.736. For the same molecule, the composite Z-score in [2] was -0.349 (inactive). The z-score is 1.3 in assay [17] and -3.67 (inactive) in assay [20].

In the case of `C=CCC(OC(C)=O)[C@@H]1[C@@H](N(Cc2cccc3ccccc23)C(=O)Cc2ccc(OC)cc2)c2cc(OCCCO)ccc2N1C(=O)c1ccc(-c2ccccc2)cc1` (stereo not given in full), the composite z-score is 0.249 in assay [1]; -0.0647 in [3]; -0.0895 in assay [4]; -0.0283 in [5]; 0.917 in assay [6]; 0.181 in assay [7]. The composite z-score in assay [8] is -0.189; in [9], 0.0133; in [10], -0.285; in [11], -0.328; in assay [12], -0.127; in assay [13], 0.0862. The composite z-score was 0.701 in assay [14]; 0.662 in [15]; 0.394 in assay [16]; -0.47 in [18]; 0.297 in assay [19]. The composite Z-score in assay [2] is -0.166 (inactive). Further, the z-score in [17] was 0.0256; in assay [20], 0.828 (inactive).

As to `CCOC(=O)C[C@H]1[C@H](OC(=O)c2ccc(C(=O)c3ccccc3)cc2)[C@@H](NC(=O)c2ccc3ccccc3n2)c2cc(OCCCO)ccc2N1C(=O)Cc1ccc(OC)cc1`, the composite z-score is 0.567 in [1]; 0.0779 in [3]; -0.153 in assay [4]; -0.175 in assay [5]; 0.759 in assay [6]; -0.263 in [7]. In addition, the composite z-score is 0.627 in [8]; -0.384 in assay [9]; 0.93 in [10]; -0.249 in assay [11]; 0.656 in assay [12]; 0.0555 in assay [13]. The composite z-score stood at 0.692 in [14]; 0.259 in assay [15]; 0.52 in [16]; 0.208 in [18]; 0.207 in assay [19]. Moreover, in assay [2], the composite Z-score was -0.201 (inactive). The z-score is -0.44 in [17] and 0.541 (inactive) in [20].

For `COc1ccc(CCNC(=O)[C@@]2(Cc3ccccc3I)c3ccccc3C(=O)N(C3CCCCC3)[C@H]2c2ccc(CO)cc2)cc1`, the composite z-score in [1] is 0.471; in assay [3], -0.0647; in [4] it was -0.162; in assay [5] it was 0.218; in [6], 1.5; in assay [7], -0.167. In addition, the composite z-score was 0.621 in assay [8]; -0.718 in assay [9]; 0.969 in [10]; 0.362 in assay [11]; 0.839 in assay [12]; 0.22 in assay [13]. For the same molecule, the composite z-score was 0.434 in assay [14]; 0.341 in assay [15]; -0.199 in assay [16]; 0.106 in [18]; 0.177 in assay [19]. The composite Z-score in assay [2] was -0.0065 (inactive). Moreover, the z-score in assay [17] is 0.348; in assay [20], 1.18 (inactive).

For `COCCOC(=O)N1C(=O)[C@@]2(c3cc(C#CC4=CCCCC4)ccc31)[C@H](c1ccccc1OCCO)N1[C@H](c3ccccc3)[C@H](c3ccccc3)OC(=O)[C@H]1[C@@H]2C(=O)NC[C@H](O)c1ccccc1`, the composite z-score in assay [1] is -0.185; in assay [3] it was 0.463; in assay [4], -0.118; in [5] it was 0.409; in assay [6], 1.53; in [7], 0.661. Also, the composite z-score was 1.3 in [8]; 0.715 in assay [9]; 1.14 in [10]; 0.705 in assay [11]; 1.14 in assay [12]; 0.303 in assay [13]. For the same molecule, the composite z-score stood at 0.882 in assay [14]; 1.36 in assay [15]; 1.52 in assay [16]; 1.46 in assay [18]; 0.658 in assay [19]. Also, the composite Z-score in assay [2] was 0.511 (inactive). The z-score in assay [17] is -0.701; in assay [20] it was -1.04 (inactive).

As for `CCCC[C@@H](O)C1=C(COc2ccccc2)C[C@H]2C(=O)N(Cc3ccccc3)C(=O)[C@H]2[C@H]1CO`, the composite z-score in assay [1] is 0.0031; in assay [3], -0.287; in assay [4], -0.0795; in assay [5] it was 0.099; in [6] it was 0.523; in assay [7], -0.523. For the same molecule, the composite z-score is 0.426 in [8]; 0.228 in assay [9]; 0.395 in assay [10]; -0.412 in [11]; -0.0512 in [12]; -0.0235 in [13]. Also, the composite z-score is 0.832 in [14]; 0.269 in assay [15]; 0.275 in assay [16]; 0.634 in [18]; 0.371 in assay [19]. For the same molecule, in assay [2], the composite Z-score is -0.861 (inactive). Also, the values for the z-score in assay [17] and in assay [20] were 0.85 and -1.25 (inactive), respectively.
